Assay results from PubChem BioAssay (NCI).
The panel holds about 83,000 compounds, 20% with a hit somewhere; the sample as a whole holds those more often.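 Plates (96-well) were seeded with cells, treated with compound at one concentration, and incubated for 48 hours before percent growth was determined.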 Active and inactive are the calls of the source.

What follows are compounds tested on HCC-2998 colon (assay: NCI-60 one-dose screen, 48 h (100 = growth as untreated, 0 = no growth, -100 = all killed)). Details: 10 µM unless noted.
Protocol: Growth inhibition of the HCC-2998 human tumor cell line is measured as a screen for anti-cancer activity. Cells are grown in 96 well plates and exposed to the test compound for 48 hours. Compounds are tested at a single concentration, which is 10^-5 M for most compounds. The reported endpoint is percent growth (GI% or GIPRCNT), where numbers from 0 - 100% represent growth inhibition, and numbers from -100% - 0 represent cell death. For example, a value of 40 represents 60% growth inhibition. A value of 0 means no net growth occurred over the course of the experiment. A value of -40 indicates 40% of cells at the beginning of the experiment died by the end of the experiment. A value of -100 means all cells are dead at the end of the experiment.
NCI-60 Human Tumor Cell Lines Screen was performed using the standard one-dose NCI protocol, which is described in more detail at https://dtp.cancer.gov/discovery_development/nci-60/default.htm.
Compounds with GIPRCNT values below 10 were considered active. Activity score was based on GIPRCNT using the following formula: […]
Score is 0 for GIPRCNT values of 100 or above, 50 for GIPRCNT values of 0, and 100 for GIPRCNT values of -100.

| SMILES | growth |
| --- | --- |
| CCCCCCCCCCCCCC1=NCC[N+]1(CCO)Cc1ccccc1 (stereo not given) | -75.3% (active) |
| Nc1ccc2c(c1)C(=O)C(=O)c1c-2nc2ccccn12 | 19.4% (inactive) |
| Cc1nc2sc(C(=O)Nc3ccccc3Cl)c(N)c2cc1C(C)O (stereo not given) | 84.5% (inactive) |
| COc1ccc(/C=C/C(=O)C(CC2CCC2)C(=O)/C=C/c2ccc(OC)c(OC)c2)cc1OC | -80.6% (active) |
| CNS(=O)(=O)c1cccc(-c2ccc3c4c(n(C)c(=O)c3c2)-c2ccccc2C4=O)c1 | 90.6% (inactive) |
| C#CCN1C(=O)c2ccccc2N(CC#C)C12CCN(Cc1cn(CC(=O)Nc3ccccc3C(N)=O)nn1)CC2 | 100% (inactive) |
| COc1cccc(C(=O)OCCn2nc3c4c(cccc42)C(=O)c2ccccc2-3)c1O | 80.3% (inactive) |
| COc1cc(C2=N/C(=C\c3cc4ccccc4nc3Oc3ccccc3)C(=O)N2C(=N)N)cc(OC)c1OC | 75.2% (inactive) |
| COc1ccccc1C(=O)/C=C/c1cc2cccc(OC)c2[nH]c1=O | -84.7% (active) |
| CCCCc1n(Cc2ccc3ccccc3n2)cc[n+]1Cc1ccc2ccccc2c1 | -6.38% (active) |
| COc1ccc(/C(=N\O)c2cc(C)c(OC)c(C)c2)cc1O | 26.2% (inactive) |
| C=C1C(=O)O[C@H]2[C@H]1CC/C(COC(=O)CCCCCCCCC(=O)OC/C1=C/CC[C@@]3(C)O[C@H]3[C@H]3OC(=O)C(=C)[C@@H]3CC1)=C\CC[C@@]1(C)O[C@@H]21 | 44.2% (inactive) |
| O=C(CN1N=C(c2ccc(F)cc2)CCC1=O)Nc1nc2ccccc2s1 | 95.7% (inactive) |
| CSc1nc(-c2cccs2)c2c(N)[nH]nc2n1 | 107% (inactive) |
| CCOCCc1c(O)nc(SC)[nH]c1=O | 39.4% (inactive) |
| COc1ccc(Nc2cc(NC(=O)CNc3cc(OC)c(Cl)c(OC)c3Cl)ncn2)cc1 | 95.5% (inactive) |
| COc1ccc(Sc2[nH]c(C(C)=O)c3ccccc23)cc1 | 70.2% (inactive) |
| C[C@H](Oc1cc(-c2cnn(C3CCNCC3)c2)cnc1N)c1c(Cl)ccc(F)c1Cl | 66% (inactive) |
| COC(=O)c1nc(-c2ccccc2)oc1S(=O)(=O)n1nc(-c2ccccc2)cc1N | 108% (inactive) |
| NC[C@@H]1CCN(c2cc3c(cc2F)c(=O)n(N)c(=O)n3Cc2ccc(-c3ccccc3)cc2)C1 | 96% (inactive) |

| SMILES | growth |
| --- | --- |
| O=C(Nc1ccc2ncnc(Nc3ccc(F)c(Cl)c3)c2c1)c1ccccc1 | 98.7% (inactive) |
| N#Cc1c(-c2ccc(F)cc2)nc(N=Nc2c(O)[nH]c3ccccc23)nc1N1CCOCC1 | 96.2% (inactive) |
| Cc1cc(NC(=O)CNc2nc(Oc3ccc(F)cc3)nc(-c3ccc(F)cc3)n2)ccc1Cl | 102% (inactive) |
| COc1ccc2nc(-c3ccc(Cl)cc3)cc(C(=O)N3N=C(c4ccc(N)cc4)CC3c3ccccc3)c2c1 (stereo not given) | 70.3% (inactive) |
| C/C(=N\NC(=O)c1ccncc1)c1ccc(N)cc1 | 106% (inactive) |
| C#CCN(CCCOc1ccc(Cl)cc1Cl)CCCSC(=O)CCCCCN1/C(=C\C=C2/CCCC(/C=C/C3=[N+](CCCCCC(=O)[O-])c4ccccc4C3(C)C)=C2Cl)C(C)(C)c2ccccc21 | 40.3% (inactive) |
| COc1ccc(/C=C(/C(=O)N2CCN(Cc3ccccc3)CC2)c2cc(OC)c(OC)c(OC)c2)cc1O | 95.8% (inactive) |
| C=C1C(=O)O[C@H]2[C@H]1CC/C(C=Nc1c(N)cc(C(F)(F)F)cc1Br)=C\CC[C@@]1(C)O[C@@H]21 | 34.2% (inactive) |
| C1=CC2=CC=C3C=CC=C4C(c5nc6c7ccccc7c7ccccc7c6[nH]5)=CC(=C1)C2C34 (stereo not given) | 111% (inactive) |
| C#Cc1ccccc1NC(=O)c1sc2nc3c(cc2c1N)CCCCCC3 | 104% (inactive) |
| CCOC(=O)c1ccc(Nc2ncnc3ccc(NC(=O)c4ccccc4)cc23)cc1 | 97.3% (inactive) |
| C=C1C(=O)O[C@H]2[C@H]1CCC(/C=N/c1ncc(Br)cc1N)=C\CC[C@@]1(C)O[C@@H]21 | 62.2% (inactive) |
| CC1(C)[C@@H](O)CC[C@]2(C)[C@H]3CC[C@@H]4[C@H]5[C@H](c6cn(-c7ccccc7)nn6)CC[C@]5(CO)CC[C@@]4(C)[C@]3(C)CC[C@@H]12 | 110% (inactive) |
| Clc1ccc2c(NCCCNC3CCCCC3)ccnc2c1 | 91.3% (inactive) |
| O=C(/C(=C/c1ccc([N+](=O)[O-])cc1)SCc1ccc(Cl)cc1)c1ccc(F)cc1 | 84.5% (inactive) |
| C#C[C@@]1(O)[C@@H](CO)O[C@@H](n2cc(Br)c3c(N)ncnc32)[C@@H]1O | -22% (active) |
| C#C[C@@]1(O)[C@@H](CO)O[C@@H](n2cc(I)c3c(N)ncnc32)[C@@H]1O | -35.3% (active) |
| O=C1CC23OC(C(O)c4ccccc4N12)C1C(c2ccccc2)=NOC13 (stereo not given) | 85.2% (inactive) |
| CCCNc1nc(C)[nH]c(=O)c1S | 112% (inactive) |
| FC(F)(F)c1ccc2c(Nc3cccc(C4CC(c5ccccc5)=NN4c4ccc(Cl)cc4)c3)ccnc2c1 (stereo not given) | 66.5% (inactive) |
